According to PubChem BioAssay (NCATS):
Results filed as inconclusive are left out. Activity calls are given as the source filed them. Calls come from the whole dose curve; as a rule, active = well fitted cell-killing curve with a large enough effect; inconclusive = small, poorly fitted or top-dose-only effect, or effect the other way; inactive = no such curve, though single readings can be large or run the other way.

Assay: qHTS of pediatric cancer cell lines to identify multiple opportunities for drug repurposing: Confirmatory screen for SJ-GBM2 cells (AID 1347116); note: nearly all actives have a fitted effect of over 60% in size
Conditions: SJ-GBM2 glioblastoma cells, viability; series mostly up to 45.9 µM
Summary of the method: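 Viability measured as metabolically active cells via CellTiter-Glo luminescence following 48 hours of compound exposure, 11-point dilutions in confirmatory testing. 500-1,000 cells/well plated 5 hours before dosing; controls were DMSO and 2.3 µM bortezomib.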
Potency is the fitted concentration of half-maximal effect.

Row | Structure (SMILES) | Potency
1 | Cc1ccccc1-n1c(Cn2ncc3c(N)ncnc32)nc2cccc(C)c2c1=O | inactive
2 | CC(C)[C@]12O[C@@H]1[C@@H]1O[C@]13[C@]1(O[C@H]1C[C@@H]1C4=C(CC[C@@]13C)C(=O)OC4)[C@H]2O | 65.7 nM (active)
3 | O=C(N[C@H]1CN2CCC1CC2)c1ccc(Cl)cc1 | 585 nM (active)
4 | CC(=Cc1csc(C)n1)[C@@H]1C[C@H]2O[C@@H]2CCC[C@H](C)[C@@H](O)[C@@H](C)C(=O)C(C)(C)[C@@H](O)CC(=O)O1 | 104 nM (active)
5 | CC(C)(C)C(O)C(Oc1ccc(Cl)cc1)n1cncn1 (configuration not stated) | inactive
6 | C[C@H]1CCCC=CC2C[C@H](O)C[C@@H]2[C@H](O)C=CC(=O)O1 (some centres not stated) | 208 nM (active)
7 | CC[C@H]1C=CC=CC[C@@H](C)[C@H](O)[C@@](C)(O)C(=O)[C@@H](C)[C@H](O)[C@@H](C)C(=O)[C@@H](C)[C@H](O)[C@@H](C)C=CC(=O)O[C@@H]2[C@@H](C)[C@H](CC1)O[C@]1(CC[C@H](C)[C@H](C[C@@H](C)O)O1)[C@H]2C | 20800 nM (active)
